High-throughput results deposited in PubChem BioAssay by National Center for Advancing Translational Sciences (NCATS).
FLuc inh: blocks purified firefly luciferase enzyme activity | purified P. pyralis luciferase, luminescence, biochemical | Potency, µM (titrated, usually from 115 µM), most hits filed as inhibitors | actives 2.5% (n = 76,000); note: nearly all actives have a fitted effect of over 65% in size
Target sequence (P08659 whole entry, looked up): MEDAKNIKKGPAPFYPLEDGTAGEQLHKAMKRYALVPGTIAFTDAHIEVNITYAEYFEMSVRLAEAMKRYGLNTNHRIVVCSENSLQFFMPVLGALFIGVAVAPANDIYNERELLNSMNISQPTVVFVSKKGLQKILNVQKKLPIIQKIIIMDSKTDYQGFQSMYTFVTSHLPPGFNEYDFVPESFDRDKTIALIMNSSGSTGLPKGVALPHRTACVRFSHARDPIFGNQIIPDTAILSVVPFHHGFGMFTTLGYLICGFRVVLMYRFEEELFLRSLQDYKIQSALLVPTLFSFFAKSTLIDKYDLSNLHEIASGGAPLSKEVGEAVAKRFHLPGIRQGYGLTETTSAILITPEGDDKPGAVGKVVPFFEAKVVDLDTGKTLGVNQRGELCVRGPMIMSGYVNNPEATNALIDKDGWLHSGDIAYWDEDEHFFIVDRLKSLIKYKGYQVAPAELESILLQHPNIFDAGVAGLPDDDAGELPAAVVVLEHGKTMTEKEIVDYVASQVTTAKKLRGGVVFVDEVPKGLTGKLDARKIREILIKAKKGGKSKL
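Biochemical qHTS: compound (6-point titration) added to 10uM D-luciferin plus 10uM ATP in Tris acetate pH 7.5 buffer with Mg, Tween-20 and BSA, then purified enzyme at 10nM; light output imaged.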
HEK cytotox: HEK 293 cell cytotoxicity | HEK 293 viability, ATP luminescence (CellTiter-Glo), 48-72 h | actives 6.6% (n = 94,000) | Potency, µM (series often up to 115 µM), usual class: inhibitors; note: nearly all actives have a fitted effect of over 60% in size
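Cytotoxicity was scored by loss of ATP-coupled luminescence (CellTiter-Glo) in HEK 293 cells. Compound treatment ran 48 or 72 hr at 37 degree Celsius, 5% CO2, 95% humidity.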
3T3 cytotox: kills NIH 3T3 cells; NIH 3T3 viability, CellTiter-Glo ATP luminescence, 48-72 h; Potency, µM (highest dose often 96.7 µM), most hits filed as inhibitors; actives 4.3% (n = 94,000); AID 1345082; note: nearly all actives have a fitted effect of over 55% in size
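Luminescent ATP readout (CellTiter-Glo, 10 min RT) after 48 or 72 hr compound exposure of NIH 3T3 cells seeded at 400 cells/well in 1536-well format; quantitative HTS.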
GPT2 inh: inhibitors of human GPT2 alanine aminotransferase | actives 0.25% (n = 100,000) | Q8TD30 | Recombinant GPT2, coupled pyruvate oxidase/HRP Amplex Red fluorescence | Potency, µM (highest dose often 57.7 µM), hits mostly inhibitors; note: nearly all actives have a fitted effect of over 60% in size
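Fluorescence read-out: pyruvate from GPT2 turnover coupled to pyruvate oxidase, HRP and Amplex Red (0.2mM ThPP, 0.2U/mL PO and HRP, 50uM Amplex final). Substrates 250uM a-KG, 2mM L-alanine; enzyme 10ng/uL; 30 min RT.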
hNpr1 antagonist: antagonists of human natriuretic peptide receptor Npr1; Potency, µM (highest dose often 46.3 µM), most hits filed as inhibitors; HEK293 hNpr1 GloSensor cGMP, ANP-stimulated luminescence; actives 1.6% (n = 76,000); P16066; calls by dose curve; note: nearly all actives have a fitted effect of over 60% in size
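Compound pre-incubated 30 min at room temperature on GloSensor-loaded HEK293 cells stably carrying hNpr1 and the pGS-40F cGMP biosensor. Stimulation uses hNppA at 0.1 nM final; luminescence is taken at baseline and 20 min post-agonist.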
A number is an active result; 0 = inactive; ? = inconclusive; - = no result shown. In the library only some 10% were active in any assay of this set; here they are far more common. Unless noted, calls come from the whole dose curve; as a rule, active = well fitted curve in the direction sought with a large enough effect; inconclusive = small, poorly fitted or top-dose-only effect, or another doubt; inactive = no such curve, though single readings can be large; an effect the other way counts as inactive or inconclusive.

SMILES	FLuc inh	HEK cytotox	3T3 cytotox	GPT2 inh	hNpr1 antagonist
c1ccc(CCc2noc(-c3ccc(N4CCCOCC4)nc3)n2)cc1	32µM	?	?	?	?
CC(=O)Nc1ccc(C(=O)N2CCC3(CC2)N=C(c2ccccc2)NO3)cc1	35µM	0	0	0	0
O=C(NCc1cccc(Cl)c1)c1ccc2nnc(-c3cccc(C(F)(F)F)c3)n2c1	-	?	32µM	0	-
CCn1nc(C)c(-c2cc(C(=O)NCCc3noc(-c4ccccc4)n3)no2)c1C	?	50.1µM	?	0	0
CC(=O)O[C@H]1[C@H](C)[C@@H](O)[C@H]2[C@@H]1C=C(C(=O)O)[C@H]1C[C@@H]3[C@H]([C@H]21)[C@H]1C(=O)O[C@@H]2CC[C@@]3(C)O[C@]1(O)[C@@H]2C	-	-	-	0	-
Cn1ccc(Nc2nccc3c(=O)cc(-c4cccnc4)oc23)n1	0	0	40µM	0	0
O=C(CN1C(=O)NC2(CCCCC2)C1=O)Nc1ccc(C(F)(F)F)cc1	0	28µM	?	0	0
CC(=O)NC1CCN(c2ccc3nnc(-c4ccccc4)n3n2)C1 (centres undefined)	-	0	0	-	-
COc1ccccc1-c1cccc(C(=O)N2CCN(C(=O)c3ccccc3)CC2)c1	-	?	0	0	-
CN(c1cc(=O)c2ccnc(-c3cccc(CO)c3)c2o1)C1CCOCC1	0	0	25.1µM	0	0
COc1ccc(-c2cc(-c3ccc(OC)nc3)cn3cncc23)cc1	0	89µM	40µM	0	0
CN(CC#N)C(=O)c1cc(-c2ccccc2C(F)(F)F)nc2c1cnn2C	-	0	0	-	-
Cc1cn2nc(C(=O)Nc3ccccc3)cc2c(N(C)Cc2ccccc2)n1	0	?	?	0	0
COc1ccc(CN2C(=O)COC[C@H]2C(=O)Nc2ccc(OC)c(OC)c2)cc1OC	0	0	0	0	0
Cc1ncoc1C(=O)N1CCC([C@H]2[C@@H](Oc3ccccc3)CN2C(C)C)CC1	-	0	0	0	-
COc1ccc(Sc2ccc(NC(=O)c3ccccc3Cl)cc2C#N)cc1	-	-	-	0	-
O=C(c1ccc(C(F)(F)F)cc1)N1CCCN(c2ccnc3ccnn23)CC1	-	22µM	?	0	-
COc1cccc(CC(=O)N2CCC3(CC2)CC(Cc2nc(-c4ccncc4)no2)CCO3)c1 (centres undefined)	0	40µM	?	0	?
CC1CCN(C(=O)C[C@@H]2c3nc(NC(=O)c4ccc(F)cc4)sc3C[C@@H]3[C@](C)(CO)[C@H](O)CC[C@]32C)CC1	0	?	79µM	0	0
CN(C)c1ccc(C(=O)N2CCC(Cc3nc(-c4cnccn4)no3)CC2)cc1	0	0	0	0	0
CC(C)(C)CC(=O)Nc1nc2c(s1)C[C@@H]1[C@](C)(CO)[C@H](O)CC[C@@]1(C)[C@@H]2CC(=O)NC1CCCCC1	0	?	79µM	0	0
Cn1ncc2c(C(=O)Nc3ccccc3F)cc(-c3cccc(C(F)(F)F)c3)nc21	-	0	?	-	-
CCCN1CCC(N2CCC3(CC2)CC2C(=O)N(CC)C(=O)N2C3)CC1 (centres undefined)	-	0	0	0	-
CCN1c2cc(C(=O)Nc3cccc(Br)c3)ccc2C(=O)N2CCCCCC21 (centres undefined)	0	17.8µM	28.2µM	0	0
O=C(C1CN(c2ccc(Cl)cc2)C(=O)N1)N1CCN(Cc2ccccc2)CC1 (centres undefined)	0	25.1µM	?	?	0
COCC(C)NC(=O)c1csc2nc(-c3cccc(C(F)(F)F)c3)cn12 (centres undefined)	0	?	?	0	0
O=C(c1nc2sccn2c1-c1ccncc1)N1CCOCC1	-	0	0	0	-
O=C(NCC(=O)N1CCN(c2ccccn2)CC1)c1cc2ccccc2[nH]1	?	0	0	0	0
COCc1ccc2c(c1)c(OC(C)(C)C(=O)N1CC(O)C1)nn2CCC(C)C	0	0	?	?	0
